Hits are enriched below; roughly 2.1% of the tested compounds scored in any of these assays.
Abeta rescue: compounds reversing amyloid beta toxicity in yeast. 410,000 tested, 0.063% active. Potency, µM (doses to about 46.1 µM), usual class: activators. yeast expressing A-beta42, growth rescue, OD600, 48 h; response scale: 0% DMSO, 100% iron-clioquinol control; further: nearly all actives have a fitted effect of over 55% in size
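Yeast A-beta toxicity model in growth medium with pinned compounds, 48 h at 30 C; growth read as absorbance at 600 nm. Normalized to FeCl3/clioquinol equimolar mix (positive) and DMSO (negative).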
FUS yeast rescue: FUS proteinopathy suppression in yeast; S. cerevisiae FUS-expressing, growth rescue, OD600, 24 h; Potency, µM (titrated, usually from 76.6 µM), most hits filed as activators; 390,000 tested, 0.24% active; further: nearly all actives have a fitted effect of over 55% in size
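Quantitative HTS measuring growth restoration of FUS-toxic yeast. Galactose-induced cells (OD 0.005) were exposed 24hr at 30C to compounds at several concentrations, then absorbance at 600 nm was recorded.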
TDP-43 yeast inh: TDP-43 toxicity inhibition in yeast. Potency, µM (highest dose often 46.1 µM), actives largely listed as activators. TDP-43 expressing yeast growth rescue, BacTiter-Glo, 24 h. 410,000 tested, 1.8% active; further: nearly all actives have a fitted effect of over 50% in size
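Yeast expressing TDP-43 (pregrown in raffinose, seeded at OD600=0.02 in galactose medium) exposed to compounds 24 hr at 30 deg C. Growth read by BacTiter-Glo luminescence; rescue of toxicity appears as increased signal.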
aSyn rescue: rescues yeast growth from alpha-synuclein toxicity; Yeast expressing alpha-synuclein, growth rescue, BacTiter-Glo, 24 h; Potency, µM (top dose mostly 46.1 µM), hits mostly activators; 370,000 tested, 0.14% active; further: nearly all actives have a fitted effect of over 65% in size
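Readout is rescue of growth in alpha-synuclein-expressing yeast, so inhibitors of toxicity appear as activators. Growth after 24 hr at 30 deg C in galactose medium is quantified by luminescence.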
A number is an active result; - = inactive; ? = inconclusive; . = not tested or not shown; [ ] = remark or other dose. The call rests on the fitted dose curve; in most records, active means well fitted curve in the direction sought with a large enough effect; inconclusive means small, poorly fitted or top-dose-only effect, or another doubt; inactive means no such curve, though single readings can be large; an effect the other way counts as inactive or inconclusive.

SMILES	Abeta rescue	FUS yeast rescue	TDP-43 yeast inh	aSyn rescue
Cc1ccc(NC(=O)N2CC3CCCN3c3ccccc32)cc1C (stereo unspecified)	-	-	20µM	.
Fc1ccccc1C1CC(c2ccco2)=Nc2ccccc2S1 (stereo unspecified)	-	-	22.4µM	-
O=C1/C(=C/c2ccsc2)CC/C1=C\c1cccs1	.	.	.	-
Fc1cccc(Nc2ncnc3sccc23)c1	-	-	20µM	-
O=C(c1ccc2ncsc2c1)N1CCN(c2cccc(C(F)(F)F)c2)CC1	17.8µM	?	-	-
CCOC(=O)[C@H]1[C@H]2COc3ccc(Br)cc3[C@@H]2N2C(=O)c3cc(F)c(F)cc3NC(=O)[C@@]12C	-	28.2µM	-	-
Fc1cccc(Cc2c(-c3ccco3)nc3c(Cl)cc(C(F)(F)F)cn23)c1	-	-	13µM	-
Cc1ccc(C)c(OCCC(=O)Nc2ccc3c(c2)OCO3)c1	-	.	11µM	-
CCC(NC(=O)Nc1cc(OC)ccc1OC)c1c(-n2cccc2)sc2c1CCN(CC)C2 (stereo unspecified)	-	-	-	.
O=C(NCc1cccs1)c1cccnc1Cl	-	-	-	-
CCCC[C@H]1C2CC(OC(=O)Nc3ccccc3)C(C2)[C@H]2CCCCN21 (stereo partly specified)	.	-	.	.
Cc1cc(C(=O)N/N=C/c2ccc(OCc3ccccc3)cc2)c(C)o1	?	-	13µM	-
COc1ccc([C@H]2CC(=O)C=C(c3cccc(F)c3OC)C2)cc1	-	-	22.4µM	-
O=C(OC1CCCCC1)c1ccc(NC(=O)c2ccco2)cc1	-[9.22 µM]	-	35.5µM	-
COc1cc2c(C#N)c(N3CCc4ccccc4C3)nc(N)c2c(N)n1	-	?	13µM	-
COc1ccc(CNC(=O)c2c(C)oc3c2C(=O)c2ccccc2C3=O)cc1	-	-	?	-
Cc1ccc(-n2ncc(C(=O)Nc3ccc4c(c3)OCCO4)c2C2CCN(C(=O)OC(C)(C)C)CC2)cc1	-	-	-	.
CC(=O)Nc1cc(C(=O)NCc2ccc(F)cc2)ccc1Sc1ccc(C)cc1	-	?	?	.
COc1ccc(CN2C(=O)CSCCC2(C)c2nnnn2-c2c(C)cccc2C)cc1 (stereo unspecified)	.	-	.	.
O=S(=O)(c1ccccc1)N(CC(F)(F)F)c1ccc(C(O)(C(F)(F)F)C(F)(F)F)cc1	?	-	22.4µM	-
COc1ccc(OC)c(S(=O)(=O)N2CCCCC2C(=O)N2CCN(CCO)CC2)c1 (stereo unspecified)	.	-	.	.
Cc1cc(C)c(OCC(=O)Nc2nc(-c3ccccn3)cs2)c(C)c1	-	?	-	12.6µM
COC(=O)[C@@]12CCCCC3=C1N(CCC3)C(=O)[C@H]2CC(=O)N1CCN(C(=O)c2ccco2)CC1	.	-	.	.
Cc1nc(N2CCCC2)ncc1C(=O)NCc1cccc(Cl)c1	-	-	14µM	.
C=CCN1C(=O)[C@@H](CC(=O)N2CCN(C(=O)C3CC3)CC2)[C@]2(C(=O)OCC)CCCCC/C=C/12	.	-	.	.
SMILES	Abeta rescue	FUS yeast rescue	TDP-43 yeast inh	aSyn rescue
O=C(NNC(=S)Nc1ccc(Cl)c(Cl)c1)c1ccccn1	-	-	-	10µM
Cc1ccccc1-c1cc(-c2ccccc2O)n[nH]1	-	-	11µM	-
CCc1ccc(CN(C)C(=O)c2cc(COc3cncc(Cl)c3)on2)cc1	-	-	-	-
O=S(=O)(Oc1ccccc1)c1ccc(Cl)c(Cl)c1	-	-	-	-
Cc1cc(Cl)ccc1-n1c(CCC(=O)O)ccc1-c1cccs1	-	?	22.4µM	.
COc1cc(C(=O)NCC(=O)OCC(=O)c2cccc3ccccc23)cc(OC)c1OC	-	12.6µM	-	-
COc1ccccc1Oc1ncnc2sccc12	-	-	?	-
CCCS(=O)(=O)c1c(S(=O)(=O)CCC)c2cc(C(C)(C)C)ccn2c1C(=O)c1ccccc1	-	17.8µM	-	.
N/C(=N\OC(=O)/C=C/c1ccccc1)c1ccccc1	-	-	18µM	-
O=C(Nc1ccc(NC(=O)c2ccccc2Cl)c(Cl)c1)c1ccccn1	.	-	.	.
COc1ccc(CCc2c[nH]c(=O)c3cncnc23)cc1OC	.	.	.	-
Cc1cc(=O)[nH]c(SCC(=O)Nc2cccc(C)c2C)n1	.	-	.	.
CCCCN=Cc1sc2ccc(OCC)cc2c1O	-	-	16µM	-
CC1=NNC(=O)/C1=C\c1cn(-c2ccccc2)nc1-c1cccs1	-	?	-	-
COc1ccccc1Nc1cc(C)nc2nc(-c3ccccc3)nn12	-	-	12.6µM	.
Cc1cc(C)cc(NC(=O)N2CCC(c3nc4ccc(Cl)cc4[nH]3)CC2)c1	.	-	.	.
